Rows were chosen to be rich in hits. Some 2% of all compounds tested hit in one or more screens of this group.
Six1-Eya2 blk: Six1/Eya2 interaction inhibition; Q15475+O00167; AlphaScreen GST-Six1/His-Eya2 binding, biochemical; active compounds read low; activity change, % (test concentration not listed); 0.56% of 360,000 active
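AlphaScreen luminescence read after one hour at 37 °C in darkness. Pin-transferred compounds met GST-Six1 and His-Eya2 protein (5X stock 250 nM/500 nM) plus glutathione donor and Ni-chelate acceptor beads (5X, 50 ug/mL).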
hERG WT inh: blocks the wildtype human KCNH2 potassium channel; Q12809; activity change, % at 1.84 µM; AID 720551; U2OS, BacMam KCNH2, thallium flux FluxOr; active compounds read low; 0.37% of 340,000 active;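 active = maximum activity change below -70%; inconclusive = maximum activity change between -70% and -50%; inactive = maximum activity change above -50%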
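U2OS cells were transduced with wild-type KCNH2 virus (2.03 x 10^8 / mL) for 4 h at room temperature, then cultured overnight at 37 C. Thallium flux was read with FluxOr dye. Rate constants were normalized to DMSO controls.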
CtBP-E1A inh: CtBP/E1A binding inhibition; AlphaScreen GST-E1A/His-CtBP binding, 1536-well; active compounds read low; activity change, % (concentration not given with the values); 0.49% of 340,000 active; AID 651724
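GST-E1A and His-tagged CtBP (125 nM each as 5X stock) were preincubated with pin-transferred compound for 2 h at 37 °C in the dark, then glutathione donor and nickel acceptor beads were added for 1 h before AlphaScreen reading.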
JMJD2E inh: JMJD2E (human) inhibition; JMJD2E catalytic domain, FDH-coupled NADH fluorescence (FDH is formaldehyde dehydrogenase); Potency, µM (series often up to 57.1 µM), for inactives: at the highest dose activity change, negative = inhibition, most hits filed as inhibitors; 1.6% of 230,000 active; active = well fitted inhibition curve with a large enough effect, not every such curve was filed as active; inconclusive = small, poorly fitted or top-dose-only effect, or another doubt; inactive = no such curve, though single readings can be large or run the other way;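 note: potency is the fitted concentration of half-maximal effect; 0% = wells with enzyme and -100% = buffer wells without enzyme; nearly all actives have a fitted effect of over 50% in size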
Target sequence (B2RXH2 1-337 limits assumed): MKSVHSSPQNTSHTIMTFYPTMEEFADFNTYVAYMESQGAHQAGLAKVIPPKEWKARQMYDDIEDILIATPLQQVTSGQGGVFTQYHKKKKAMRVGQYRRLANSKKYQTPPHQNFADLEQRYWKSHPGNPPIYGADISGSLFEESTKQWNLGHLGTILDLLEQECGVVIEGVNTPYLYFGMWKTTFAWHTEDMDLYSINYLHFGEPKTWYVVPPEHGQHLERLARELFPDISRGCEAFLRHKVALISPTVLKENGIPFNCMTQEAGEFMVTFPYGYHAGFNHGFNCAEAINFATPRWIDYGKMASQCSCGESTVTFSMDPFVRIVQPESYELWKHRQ
KCNH2 3.1 block: KCNH2 3.1 (human) potassium channel inhibition; AID 720553; activity change, % (tested at about 1.8 µM); U2OS KCNH2 3.1, thallium flux FluxOr; active compounds read low; 0.95% of 340,000 active;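 active = maximum activity change below -70%; inconclusive = maximum activity change from -70% to -50%; inactive = maximum activity change above -50%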;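 note: thallium influx rate constant from kinetic fluorescence after stimulation buffer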
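Kinetic fluorescence (2 min after stimulation buffer) measures Tl+ influx through KCNH2 3.1 expressed by viral transduction in U2OS cells; the rate constant is normalized against DMSO controls serving as positive and negative references.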
The depositor's hits bear a star; [ ] = dose if it differs, or a comment. Cut-off read from the data, not from the text of the source, unless noted: active = activity change below about -65%; inconclusive = mostly about -30% to -63%; inactive = weaker than that. Unless noted, % is set by controls: 0 for no effect and ±100 for the full control effect.

Cc1cc(CN2CCC(n3nccc3NC(=O)c3ccccc3Cl)CC2)cc(C)c1O was read as Six1-Eya2 blk 1, hERG WT inh -1 and KCNH2 3.1 block -77*.
`C[C@H](CO)N1C[C@H](C)[C@@H](CN(C)Cc2ccccc2)Oc2c(NC(=O)Cc3ccccc3)cccc2C1=O` gave Six1-Eya2 blk -8, hERG WT inh -1, CtBP-E1A inh 1 and KCNH2 3.1 block -8.
Screening CCOC(=O)c1c(O)c2cccc3c2n(c1=O)CC3 returned Six1-Eya2 blk 10, hERG WT inh 0, CtBP-E1A inh 3, JMJD2E inh inconclusive and KCNH2 3.1 block 5.
For CC(C)C[C@@H](COCc1ccc(Cl)cc1)N1CCN(C(=O)c2ccc(C(F)(F)F)cc2)CCC1=O the results were Six1-Eya2 blk -1 and CtBP-E1A inh 8.
`CCC(NC(=O)c1ccc2nc(Cc3ccc(OC)cc3)oc2c1)c1ccncc1` (stereo not given) gave Six1-Eya2 blk -2, hERG WT inh 12 and KCNH2 3.1 block -105*.
Screening COc1ccc(CCN(C)C2CCCN(S(=O)(=O)c3ccc(C)cc3)C2)cc1OC (stereo not given) returned Six1-Eya2 blk -7, hERG WT inh -31, CtBP-E1A inh -8 and KCNH2 3.1 block -83*.
For Cc1ccc(C)c(N2CCN(CCCNC(=O)Cn3cccc3C(=O)c3ccccc3C)CC2)c1 the results were Six1-Eya2 blk -10, hERG WT inh -75*, CtBP-E1A inh -10, JMJD2E inh -14% and KCNH2 3.1 block -84*.
Screening COc1ccc(Br)cc1CNC(=O)C1CCN(S(=O)(=O)N2CCCCC2)CC1 returned Six1-Eya2 blk -1, hERG WT inh 1, CtBP-E1A inh 10, JMJD2E inh -1% and KCNH2 3.1 block -1.
CCc1cccc2c1NC(=O)C2=O was read as Six1-Eya2 blk 9, hERG WT inh 3, CtBP-E1A inh 3 and KCNH2 3.1 block 6.
CC(=O)N(C)c1ccc(N=Cc2c(O)ccc3ccccc23)cc1 was read as Six1-Eya2 blk -2, hERG WT inh 8, CtBP-E1A inh 9 and KCNH2 3.1 block 17.
Screening Cc1nn(-c2nc3ccccc3[nH]2)c(N)c1-c1ccc(Cl)cc1 returned Six1-Eya2 blk -12, hERG WT inh -6, CtBP-E1A inh 0, JMJD2E inh -21% and KCNH2 3.1 block -84*.
Screening O=C(N/N=C/c1ccc(OCc2ccccc2)cc1)c1cc[n+](Cc2ccccc2)cc1 returned Six1-Eya2 blk -27, hERG WT inh -4, CtBP-E1A inh -1, JMJD2E inh 32µM* and KCNH2 3.1 block -6.
Screening COc1ccc(CCN(C)C2CCCN(S(C)(=O)=O)C2)cc1OC (stereo not given) returned Six1-Eya2 blk 13, hERG WT inh 8 and KCNH2 3.1 block -11.
Screening Cc1ncc(CO)c(/C=N/Nc2cccc(Cl)n2)c1O returned Six1-Eya2 blk -26, hERG WT inh -5, CtBP-E1A inh inconclusive and KCNH2 3.1 block 12.
For CSc1ccccc1NC(=O)c1ccco1 the results were Six1-Eya2 blk 4, hERG WT inh -281*, CtBP-E1A inh 0, JMJD2E inh 4% and KCNH2 3.1 block 27.
Screening CN(C)C(=O)c1snnc1-c1ccccc1 returned Six1-Eya2 blk 9, hERG WT inh -13, CtBP-E1A inh 7, JMJD2E inh 1% and KCNH2 3.1 block -1.
For Oc1cccc(C(Nc2nccs2)c2ccc3cccnc3c2O)c1 (stereo not given) the results were Six1-Eya2 blk -83*, hERG WT inh -4, CtBP-E1A inh -81*, JMJD2E inh inconclusive and KCNH2 3.1 block 0.
COc1ccc(Br)cc1/C=N/n1c(C)nc2ccccc2c1=O was read as Six1-Eya2 blk 0, hERG WT inh -4, CtBP-E1A inh -4 and KCNH2 3.1 block 1.

Source: PubChem
